PubChem BioAssay (Tox21)
Results filed as inconclusive are left out. Calls of active or inactive are those of the source. Calls follow the shape of the dose curve; as a rule, active = well fitted inhibition curve with a large enough effect in the signal ratio in the repeat runs, with a control signal flat; inconclusive = weak or mixed curves, or effect the other way; inactive = flat fitted curve, though single readings scatter; the % refers to the signal ratio.

Biological target: D(2) dopamine receptor (Homo sapiens) (UniProt P14416)
Assay: Dopamine D2 receptor (DRD2) small molecule antagonists, cell-based qHTS assay (AID 1963595)
Details: HEK293-DRD2 cAMP HTRF antagonist mode; series mostly up to 92.4 µM; activity change, negative = inhibition: at the top concentration
From the text: National Center for Advancing Translational Sciences [NCATS]
Division of Preclinical Innovation [DPI]
U.S. Environmental Protection Agency [EPA]
National Institutes of Environmental Health Sciences [NIEHS]
National Toxicology Program [NTP]
U.S. Food and Drug Administration [FDA]
DRD2 is the D2 subtype of the dopamine receptor, which is coupled to Gi subtype of G protein-coupled receptor. This G protein-coupled receptor inhibits adenylyl cyclase activity. The DRD2-HEK293 cell line stably expressing D2 dopamine receptor can be used for screening agonists and antagonists of interactions between D2 and its ligands. The Hek293-DRD2 cAMP assay is based on HTRF technology. It measures changes of cAMP accumulation in response to Gi coupled GPCR activation or inhibition.
Tox21 Assay Protocol Summary:
DRD2-Hek293 cells were dispensed at 600 cells/3uL/well in 1536-well white plates using a Multidrop Dispenser. After the assay plates were incubated at a 37 C/5% CO2 incubator for 24 h, 1 uL of Ro20-1724 at final concentration of 0.1 mM was transferred to the assay plate by a Flying Reagent Dispenser. Following Ro20-1724 addition, 23 nL of compound dissolved in DMSO, positive controls or DMSO only was added to the assay plates via Wako pintool station. The assay plates were incubated at room temperature for 10 min. Next, 1 uL of mixture of NKH477 (final concentration at 200 nM) and quinpirole (final concentration at 12 nM) was added into the plates. After the assay plates were incubated at room temperature for an additional 30 min, 2.5 ul/well of cAMP-d2 and 2.5 ul/well of anti-cAMP-cryptate were added respectively into the assay plates using a Flying Reagent Dispenser. The plates were incubated at room temperature for 1 h. The fluorescence intensity in the plates was measured at 340 nm excitation and 665 & 620 nm emission by an Envision plate reader.
% is scaled to controls: 0 for no effect and ±100 for the full control effect.

D(2) dopamine receptor (Homo sapiens), sequence (P14416 whole entry, looked up): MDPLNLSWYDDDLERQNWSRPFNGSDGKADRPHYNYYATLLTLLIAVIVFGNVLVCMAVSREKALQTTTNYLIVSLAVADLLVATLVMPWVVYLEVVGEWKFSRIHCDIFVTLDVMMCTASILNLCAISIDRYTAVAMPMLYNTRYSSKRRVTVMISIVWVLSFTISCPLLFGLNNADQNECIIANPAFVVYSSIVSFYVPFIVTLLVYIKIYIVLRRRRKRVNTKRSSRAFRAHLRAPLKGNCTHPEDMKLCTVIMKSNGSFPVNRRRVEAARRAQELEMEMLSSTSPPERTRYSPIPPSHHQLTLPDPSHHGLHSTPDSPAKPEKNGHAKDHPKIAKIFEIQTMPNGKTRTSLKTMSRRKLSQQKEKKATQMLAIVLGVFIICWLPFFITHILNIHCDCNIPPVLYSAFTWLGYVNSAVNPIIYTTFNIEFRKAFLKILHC

Compound | activity change, negative = inhibition | Potency
C=CCCCCCCCCC(=O)OCCCC | -16.7% (inactive) | 
CC(C)N=C(N)/N=C(\N)Nc1ccc(Cl)cc1 | 1.75% [at 42.5 µM] (inactive) | 
NS(=O)(=O)c1ccc(N2CCCCS2(=O)=O)cc1 | 13% [at 42.5 µM] (inactive) | 
O=S(=O)(O)CCCN1CCOCC1 | 5.95% (inactive) | 
NC(=O)NS(=O)(=O)c1ccc(Cl)cc1 | 3.58% [at 42.5 µM] (inactive) | 
C=C1C[C@H]2[C@@H]3C=C(C)C4=CC(=O)CC[C@]4(C)[C@H]3CC[C@]2(C)[C@@]1(OC(C)=O)C(C)=O |  | inactive
CCSC(=O)N(CC)CC | -1.93% (inactive) | 
CC(=O)c1ccccc1O | -4.27% (inactive) | 
O=C(O[C@@H]1Cc2c(O)cc(O)cc2O[C@@H]1c1cc(O)c(O)c(O)c1)c1cc(O)c(O)c(O)c1 | 12.3% (inactive) | 
Fc1ccccc1-c1ccccc1 | 4.45% (inactive) | 
C=CCOCC(O)CO (stereo not given) | -2.52% (inactive) | 
C[C@@H]1O[C@@H](OC[C@H]2O[C@@H](Oc3c(-c4ccc(O)c(O)c4)oc4cc(O)cc(O)c4c3=O)[C@H](O)[C@@H](O)[C@@H]2O)[C@H](O)[C@H](O)[C@H]1O |  | inactive
C1CSCCS1 | -4.74% (inactive) | 
CC(C)(C)C(=O)OCOC(=O)C1N2C(=O)CC2S(=O)(=O)C1(C)C (stereo not given) | -10.4% [at 42.5 µM] (inactive) | 
CN1N=C(C(N)=O)CCC1=O | 10.1% [at 42.5 µM] (inactive) | 
COc1cc2c(Nc3ccc(Br)cc3F)ncnc2cc1OCC1CCN(C)CC1 | 7.29% [at 42.5 µM] (inactive) | 
O=Cc1cc2ccccc2o1 | 1.28% (inactive) | 
O=c1[nH][nH]c(=O)c2cc([N+](=O)[O-])ccc12 | -0.722% (inactive) | 
Cc1ncc(CO)c(CN)c1O | 4.56% [at 42.5 µM] (inactive) | 
CCOC(=O)c1cc(=O)c2c(OCC(COc3cccc4oc(C(=O)OCC)cc(=O)c34)OC(=O)[C@@H](N)CCCCN)cccc2o1 | 1.1% [at 42.5 µM] (inactive) | 

Compound | activity change, negative = inhibition | Potency
COc1ccc(NC(C)=O)cc1 | -0.393% (inactive) | 
Oc1cc(O)c2c(c1)O[C@H](c1ccc(O)c(O)c1)[C@H](O)C2 | 1.62% [at 42.5 µM] (inactive) | 
CC(=O)OCC1=C(C(=O)O)N2C(=O)[C@@H](NC(=O)Cc3cccs3)[C@H]2SC1 | 3.47% [at 42.5 µM] (inactive) | 
N[C@H](C(=O)O)c1ccc(O)cc1 | 7.69% [at 18.9 µM] (inactive) | 
O=S(=O)(O)C(F)(F)F | 1.49% (inactive) | 
CC(C)S | 0.362% (inactive) | 
Cc1ccc(C=O)cc1 | 3.94% [at 42.5 µM] (inactive) | 
Nc1ccc2c(S(=O)(=O)O)cccc2c1S(=O)(=O)O | 5.43% [at 42.5 µM] (inactive) | 
CCOC(OCC)C(=O)c1ccccc1 | 0.303% (inactive) | 
CCCCCC=O |  | inactive
CC(C)(c1ccccc1)c1ccc(Nc2ccc(C(C)(C)c3ccccc3)cc2)cc1 |  | inactive
COc1ccc(Cl)cc1C | -2.7% (inactive) | 
CC/C=C\C/C=C\C/C=C\CCCCCCCC(=O)O |  | inactive
O=C1OCCO1 | 5.59% (inactive) | 
NCCO | -2.06% (inactive) | 
OC[C@H]1O[C@@](CO)(O[C@H]2O[C@H](CO)[C@@H](O)[C@H](O)[C@H]2O)[C@@H](O)[C@@H]1O |  | inactive
IC(I)I |  | inactive
CCCCc1ncc(/C=C(\Cc2cccs2)C(=O)O)n1Cc1ccc(C(=O)O)cc1 | 5.6% [at 42.5 µM] (inactive) | 
Cc1ccc2c(c1)OCC(=O)CO2 | -3.14% (inactive) | 
O=C(O)Cc1cccc(-c2cc(CCCCCCc3ccc(O[C@H]4O[C@H](CO)[C@@H](O)[C@H](O)[C@@H]4O)c(-c4cccc(CC(=O)O)c4)c3)ccc2O[C@H]2O[C@H](CO)[C@@H](O)[C@H](O)[C@@H]2O)c1 | -1.71% [at 0.348 µM] (inactive) | 
